A selection: hits, their analogues and other compounds. The true share with any hit is near 8.9%.
SW480 rereplic = induces DNA re-replication in SW480 colon adenocarcinoma cells | Potency, µM (highest dose often 46.1 µM), for the others: at the top dose re-replication activation, usual class: activators | AID 624297 | 1.8% of 340,000 active | SW480 DNA re-replication, Hoechst DNA content imaging, 48 h; further: potency means the concentration at half of the fitted maximal effect; % of control where 0% means no effect; nearly all actives have a fitted effect of over 55% in size
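250 cells/well; 23 nL cpd via pin tool; 48 hr, 37 C, 5% CO2; Hoechst 40 min; imager read of total nuclear intensity, ex 405/em 500-530 nm.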
DRD3 antagonist = blocks the human D3 dopamine receptor | max response, negative = inhibition, % | 2.5% of 360,000 active | D3R cells, DiscoveRx beta-arrestin luminescence, antagonist mode; stronger effect = lower value | P35462; in the data active means max response below about -50%; inconclusive means no clear call, values can overlap the other calls; further: on the % scale 0 is the no-effect control and ±100 the full control effect
Target sequence (P35462 whole entry, looked up): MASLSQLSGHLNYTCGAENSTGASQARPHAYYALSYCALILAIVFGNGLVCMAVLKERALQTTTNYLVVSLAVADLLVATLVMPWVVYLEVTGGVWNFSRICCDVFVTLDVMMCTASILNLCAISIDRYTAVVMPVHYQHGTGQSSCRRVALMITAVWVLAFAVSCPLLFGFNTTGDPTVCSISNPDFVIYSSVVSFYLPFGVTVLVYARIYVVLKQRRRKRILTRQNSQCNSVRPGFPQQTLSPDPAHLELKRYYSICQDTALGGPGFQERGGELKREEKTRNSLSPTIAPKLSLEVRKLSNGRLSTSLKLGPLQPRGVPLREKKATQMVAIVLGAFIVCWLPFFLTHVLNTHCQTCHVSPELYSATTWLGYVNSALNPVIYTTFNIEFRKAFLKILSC
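Cells plated overnight at 1500 cells/well, then exposed to library compounds with dopamine controls for 90 minutes at 37 degrees C. DiscoveRx reagent added for 30–60 minutes at room temperature; luminescence read, quantitative HTS format.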
DRD3 agonist = activates the human D3 dopamine receptor | D3R DiscoveRx beta-arrestin cells, luminescence, 90 min | P35462 | max activation, % | 0.58% of 410,000 active; in the data active means max activation above about 30%; further: 0% is about no effect
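Cells at 1500/well, incubated overnight, then treated with pinned compounds (dopamine as control) for 90 min at 37 degrees C. DiscoveRx reagent added for 30 - 60 minutes at room temperature; luminescence read.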
KB-3-1 tox = KB-3-1 parental cell cytotoxicity. 1.4% of 400,000 active. KB-3-1 viability, CellTiter-Glo ATP luminescence, 72 h. Potency, µM (doses to about 46.1 µM), actives largely listed as cytotoxic; further: potency means the concentration at half of the fitted maximal effect; on the % scale 0 is the no-effect control and ±100 the full control effect; nearly all actives have a fitted effect of over 60% in size
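KB-3-1 cells, DMEM (no phenol red) + 10% FBS; compound by pin transfer, 72 h, 37 °C. Readout: CellTiter-Glo luminescence after 10 min. Data normalized, curve-fitted.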
KB-V1 MDR tox = KB-V1 MDR subline cytotoxicity; 3.4% of 400,000 active; AID 1347076; Potency, µM (titrated, usually from 46.1 µM), actives largely listed as cytotoxic; KB-V1 MDR cells viability, CellTiter-Glo, 72 h; further: potency means the concentration at half of the fitted maximal effect; on the % scale 0 is the no-effect control and ±100 the full control effect; nearly all actives have a fitted effect of over 60% in size
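Drug-selected KB-V1 cells, grown in DMEM lacking phenol red with 10% FBS, receive compound titrations; after three days at 37 degrees C, surviving cell ATP is quantified by CellTiter-Glo luminescence and responses normalized and curve-fitted.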
MCF10A rerep = DNA re-replication induction in MCF 10a cells | MCF 10A DNA re-replication, Hoechst nuclear intensity, 48 h | Potency, µM (series often up to 46.1 µM), inactives show at the highest dose activity, positive = re-replication, usual class: activators | 2.9% of 350,000 active | AID 624296; further: potency means the concentration at half of the fitted maximal effect; % of control where 0% means no effect; nearly all actives have a fitted effect of over 50% in size
Active calls of the source: *; i = inactive; ? = inconclusive; . = not tested or not shown; [ ] = another dose, or the depositor's remark. Unless noted, the call rests on the fitted dose curve; in most records, active means well fitted curve in the direction sought with a large enough effect; inconclusive means small, poorly fitted or top-dose-only effect, or another doubt; inactive means no such curve, though single readings can be large; an effect the other way counts as inactive or inconclusive.

SMILES	SW480 rereplic	DRD3 antagonist	DRD3 agonist	KB-3-1 tox	KB-V1 MDR tox	MCF10A rerep
Cc1ccc(C(=O)NCC(c2ccc3c(c2)OCO3)N2CCOCC2)cc1 (stereo not drawn)	.	.	-2.9	i	i	.
O=C(CSc1nc2ccccc2nc1Cc1ccc(Cl)cc1)N1CCCCC1	.	.	-4.8	i	i	.
Cc1cc(C)cc(Nc2nc3c(S(=O)(=O)c4cccc(Cl)c4)nnn3c3ccsc23)c1	.	.	53.8*	i	i	.
O=C1C2CC3CC1CC(O)(C3)C2	.	.	3.9	.	.	.
O=C(c1ccc2nc(-c3ccco3)c(-c3ccco3)nc2c1)N1CCN(c2ncccn2)CC1	9.1%	14.8	6.9	i	?	13µM*
Cc1ccc(Nc2nc(CSc3nnc(-c4ccc(F)cc4)n3C)cs2)cc1	?	1.8	2.8	?	6.51µM*	13.2%
CCc1nc2c(OCCC3CCCCC3)cccn2c1N(C)C(=O)c1ccc(OC)cc1	.	-110.7*	-26.4	?	?	.
CCN(CC)CCOc1ccc(C(O)(Cc2ccc(Cl)cc2)c2ccc(C)cc2)cc1 (stereo not drawn)	?	.	-20.7	.	.	9.44µM*
COc1ccc(C(=O)/C(=C\c2ccco2)N2C=CC=CC2=C(C#N)C#N)cc1	?	-64.6*	-11.5	?	7.31µM*	1.3µM*
CC1CCN(c2nc3ccccc3nc2SCC(=O)Nc2ccccc2C(C)C)CC1	.	.	13.7	i	i	.
COC(=O)COc1ccc(S(=O)(=O)Nc2ccccc2SC)cc1	0.3%	-1.5	1.3	i	i	5.1%
Cc1onc(-c2ccccc2)c1C(=O)Nc1cc(C(F)(F)F)ccc1N1CCOCC1	11.2µM*	-11.7	-11.9	5.8µM*	5.17µM*	5.01µM*
COc1cc(-c2nnc(-c3ccccc3)o2)cc(OC)c1OC	-3.0%	9.5	-5.3	i	9.2µM*	22.8%
COCCCNC(=O)COc1ccc(Br)cc1Cl	1.0%	-3.8	-2.2	i	20.6µM*	1.6%
COc1cc2c3nnc(-c4ccc(F)cc4)c-3cn(Cc3ccc(F)cc3)c2cc1OC	?	-22.5	-11.0	?	i	18.4µM*
N#C/C(=C(/O)c1ccc2c(c1)OCO2)c1nc2cc(C(F)(F)F)ccc2s1	?	?	9.4	14.6µM*	?	9.8%
Cc1ccccc1CN1C(=O)/C(=C\c2ccc(C(=O)NCCN3CCOCC3)cc2)Sc2ccccc21	?	-1.1	9.9	i	i	20.6µM*
CCOc1ccc(NC(=O)CSc2nnc(-c3ccccc3Cl)n2Cc2ccco2)cc1	3.1%	19.2	1.6	?	20.6µM*	1.7%
O=C(NCCC1=CCCCC1)c1ccc2c(c1)sc1nc(-c3ccc(F)cc3)cn12	.	.	-21.6	.	.	.
O=C(NC1CC1)c1ccc(Cn2c(SCc3ccccc3F)nc3cccnc32)cc1	.	.	-6.8	.	.	.
COc1cc(NC(=S)N2CCN(c3ccccn3)CC2)c(OC)cc1Cl	-69.2%	11.0	0.6	i	18.4µM*	-5.1%
COc1ccc(CCNC(=O)c2cccc(-n3cnc4cccnc43)c2C)cc1OC	.	.	0.5	i	i	.
Cc1ccc(NC(=O)c2ccc3c(c2)C(=O)N(CC2CCCO2)C3=O)cc1C (stereo not drawn)	2.7%	0.9	0.5	i	i	29.3%
COC(=O)c1ccccc1NC(=O)c1cc(-c2ccc(Cl)cc2)on1	.	.	1.4	i	i	.
O=Cc1ccccc1OCCCOc1cccc2cccnc12	95.5%	-21.1	2.3	i	i	18.4µM*
SMILES	SW480 rereplic	DRD3 antagonist	DRD3 agonist	KB-3-1 tox	KB-V1 MDR tox	MCF10A rerep
COc1ccccc1N1CCN(CCCN2C(=O)C3CCCCN3C2=O)CC1 (stereo not drawn)	-10.5%	-65.6*	-11.8	i	i	13.3%
CCCCn1c(CN2CCN(C(=O)OCC)CC2)nc2c1c(=O)n(C)c(=O)n2C	-6.6%	11.1	0.8	?	13µM*	8.1%
COc1ccc(CNCC(O)COc2ccc3[nH]c(=O)ccc3c2)cc1OC (stereo not drawn)	.	.	1.6	.	.	.
Cc1cc(C)c(C#N)c(N2CCN(Cc3ccccc3)CC2)n1	-3.9%	-92.8*	-59.8	i	i	-4.4%
C[C@H]1CN([C@@H](C)CO)C(=O)CCCn2nncc2CO[C@@H]1CN(C)S(=O)(=O)c1cn(C)cn1	.	14.0	5.5	i	i	.
CCCCN(CC)CCCNC(=O)Cn1nc(CC)n2c(cc3sccc32)c1=O	.	.	-20.6	i	?	.
O=[N+]([O-])c1cc2ccccc2c(O)c1O	.	21.9	-2.5	i	?	.
Cc1cc(C)n(C(C[N+](=O)[O-])c2ccc(Cl)cc2)n1 (stereo not drawn)	?	-14.7	3.6	?	?	14.6µM*
C/C(=N\Nc1cc(-c2ccccc2)nc(-c2ccc(Br)cc2)n1)c1cccc(N)c1	?	?	0.2	i	14.6µM*	?
CCN1CCN(c2nc3c(C)cccn3c(=O)c2/C=C(\C#N)C(=O)NC)CC1	6.5%	-8.4	4.1	i	i	5.8µM*
O=c1[nH]c2c(-c3nc(-c4ccc(Cl)cc4)cs3)c(O)cn2c2ccccc12	.	.	.	?	i	.
CCCCc1nnc(NC(=O)c2oc3ccccc3c2C)s1	1.2%	16.6	4.1	i	?	9.7%
N=c1c2c(ncn1CCN1CCOCC1)Oc1ccc3ccccc3c1C2c1ccccc1 (stereo not drawn)	-10.7%	10.7	-5.8	i	i	-0.3%
O=C(c1ccc(Cl)c(S(=O)(=O)NCc2ccco2)c1)N1CCN(c2ccccc2F)CC1	?	27.1	-2.8	?	?	?
CCN(CC1CCCN(CCc2cccc(F)c2)C1)C(=O)c1ccoc1C (stereo not drawn)	.	-50.8*	-5.4	i	?	.
O=CNc1c(Cl)cc2c(c1Cl)Cc1cc([N+](=O)[O-])ccc1-2	20.6µM*	10.6	11.8	?	?	?
COc1ccc(CCNC(=O)Cc2c(C)c3ccc(O)c(C)c3oc2=O)cc1OC	.	.	37.9*	i	i	.
COc1ccccc1NC(=O)C1=C(C)Nc2nnnn2C1c1ccccc1OC (stereo not drawn)	2.7%	0.0	2.3	i	i	-4.2%
Cc1cc2[nH]c3c4ccccc4nc(C)c3c2cc1C	10.4%	18.3	-2.9	10.3µM*	?	26.3%
CCCCOc1cccc(C(=O)Nc2cc(NC(=O)c3ccco3)ccc2OC)c1	.	.	7.4	i	i	.

High-throughput results as filed in PubChem BioAssay.
